Shown are actives, neighbours in structure and some others; about 7% of the full set was active somewhere.
KAT2A inh: GCN5L2 (KAT2A) acetyltransferase inhibition. Q92830. GCN5L2 HAT assay, ThioGlo1 CoA-SH fluorescence. Potency, µM (top dose mostly 58.9 µM), for the others: at the top dose activity change, negative = inhibition, hits mostly inhibitors. 0.21% of 390,000 active. AID 504327; note: potency is the fitted concentration of half-maximal effect; % is set by controls: 0 for no effect and ±100 for the full control effect
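Fluorescence readout, Ex340nm/Em540nm: ThioGlo1 (50uM final) reacts with free CoA thiol released as 20nM GCN5L2 acetylates H3(1-25) peptide (75uM) using acetyl-CoA (70uM). Compound and enzyme sat 15 min beforehand; 20 min room-temperature reaction.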
PLK1 PBD block: PLK1 (human) polo-box domain binding inhibition | AID 720504 | Potency, µM, for inactives: max response, negative = inhibition, actives largely listed as inhibitors | P53350 | 2.8% of 360,000 active | Plk1 PBD binding of FITC phosphopeptide, fluorescence polarization; note: potency is the fitted concentration of half-maximal effect; series mostly up to about 57 µM; % is set by controls: 0 for no effect and ±100 for the full control effect; nearly all actives have a fitted effect of over 65% in size
Target sequence (P53350 whole entry, looked up, the tested form may be a part): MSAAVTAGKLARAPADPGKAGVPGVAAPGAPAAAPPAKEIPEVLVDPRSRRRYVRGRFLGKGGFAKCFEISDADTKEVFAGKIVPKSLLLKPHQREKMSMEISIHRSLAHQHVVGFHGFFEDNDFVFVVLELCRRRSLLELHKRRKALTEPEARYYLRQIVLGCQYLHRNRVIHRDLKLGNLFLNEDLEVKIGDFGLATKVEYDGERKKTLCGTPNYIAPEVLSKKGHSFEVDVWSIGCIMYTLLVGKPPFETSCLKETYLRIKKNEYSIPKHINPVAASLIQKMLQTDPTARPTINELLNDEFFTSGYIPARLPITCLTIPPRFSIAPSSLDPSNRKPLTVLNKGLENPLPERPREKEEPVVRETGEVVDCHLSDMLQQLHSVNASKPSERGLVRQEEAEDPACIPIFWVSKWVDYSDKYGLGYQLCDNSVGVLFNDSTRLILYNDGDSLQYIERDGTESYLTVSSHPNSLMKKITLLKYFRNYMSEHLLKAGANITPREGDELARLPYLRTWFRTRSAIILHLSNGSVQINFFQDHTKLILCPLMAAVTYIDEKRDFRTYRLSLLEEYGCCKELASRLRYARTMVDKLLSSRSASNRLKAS
JMJD2A Tudor inh: JMJD2A Tudor domain (human) inhibition; O75164; AlphaScreen JMJD2A-Tudor / H3K4me3 peptide binding; Potency, µM (series often up to 114 µM), without a hit: at the top dose activity change, negative = inhibition, actives largely listed as inhibitors; 4.4% of 390,000 active; AID 504339; note: potency is the fitted concentration of half-maximal effect; % is set by controls: 0 for no effect and ±100 for the full control effect; nearly all actives have a fitted effect of over 50% in size
PI5P4K alpha inh: PI5P4K alpha (human) kinase inhibition | P48426 | PI5P4Kalpha enzyme, ADP-Glo luminescence, 60 min; hits give low values | max response, % | 1.2% of 330,000 active | AID 652105; active = max response of -50% or lower; inconclusive = between -30% and -50%; inactive = -30% or higher; note: value at the top dose of about 77 µM; % is set by controls: 0 for no effect and ±100 for the full control effect
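Single end-point luminescence (ADP-Glo) quantified ADP from PI5P4Kalpha turnover; ATP 5 microM final, 1 h at RT, 0.1% CHAPS and 0.28 mM EGTA in HEPES pH 7.4.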
BAZ2B inh: inhibitors of human BAZ2B bromodomain | AlphaScreen BAZ2B-H3K14Ac peptide displacement | Potency, µM (highest dose often 114 µM), for inactives: top-dose activity change, negative = inhibition, usual class: inhibitors | 4.4% of 360,000 active | AID 504333; note: potency is the fitted concentration of half-maximal effect; % is set by controls: 0 for no effect and ±100 for the full control effect; nearly all actives have a fitted effect of over 60% in size
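Complex of BAZ2B and biotin-H3K14Ac (50 nM apiece) forms over 30 min at RT, then faces library compounds up to 110 uM for another 30 min; AlphaScreen beads added, 20 min dark incubation, luminescence read.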
HP1b binding inh: HP1-beta chromodomain-methylated histone interaction inhibition | P83916 | AlphaScreen HP1-beta / biotin-H3K9me3 peptide binding | Potency, µM (doses to about 114 µM), for inactives: at the highest dose activity change, negative = inhibition, usual class: inhibitors | 0.56% of 390,000 active; note: potency is the fitted concentration of half-maximal effect; nearly all actives have a fitted effect of over 70% in size
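HP1-beta protein (50 nM final) preincubated 30 min at room temperature with biotinylated H3(1-18)K9me3 peptide (50 nM) in PBS pH 7.4, 0.01% Tween-20, then compound added for 30 min. AlphaScreen streptavidin donor/nickel chelate acceptor beads (10 ug/mL final), 30 min dark, luminescence read.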
The depositor's hits bear a star; u = inconclusive; x = not tested or not shown; [ ] = remark or other dose. Unless noted, calls come from the whole dose curve; as a rule, active = well fitted curve in the direction sought with a large enough effect; inconclusive = small, poorly fitted or top-dose-only effect, or another doubt; inactive = no such curve, though single readings can be large; an effect the other way counts as inactive or inconclusive.

SMILES	KAT2A inh	PLK1 PBD block	JMJD2A Tudor inh	PI5P4K alpha inh	BAZ2B inh	HP1b binding inh
COc1ccc(Nc2ccc(S(=O)(=O)N3CCCCC3)cc2[N+](=O)[O-])cc1OC	-7%	-4%	u	-1	10µM*	u
CCOC1=C/C(=C/c2c(N)n3nc(-c4ccccc4)sc3nc2=O)C=CC1=O	-9%	20%	-32%	-83*	40µM*	1%
CCCN(CCC)C(=O)Cn1c(=O)n(Cc2ccc(C(=O)NCCc3ccc(OC)c(OC)c3)cc2)c(=O)c2ccccc21	-8%	x	-11%	x	-9%	8%
C=CCc1ccc(OCCCN2CCCC(C)C2)c(OC)c1 (centres undefined)	1%	-3%	3.5µM*	x	79µM*	-25%
COc1ccc(NS(=O)(=O)c2ccc(-c3cnc(C4CC4)o3)cc2)cc1Cl	-2%	x	-34%	x	-33%	19%
COc1cc(F)c(S(=O)(=O)N2CCN(S(=O)(=O)c3cccc(NC(C)=O)c3)CC2)c(F)c1	x	x	-15%	x	x	x
COCCn1nnnc1C(c1ccccc1)N1CCN(C)CC1 (centres undefined)	0%	4%	u	2	-34%	16%
O=C(NN=Cc1ccccc1O)C1CC1	x	-2%	-5%	2	x	40%
CCCn1nnnc1NCc1c(Cl)cccc1Cl	-3%	5%	-3%	-2	-2%	34%
Cc1[nH]c2c(C)cccc2c1CCNC(=O)C1CCCCC1C(=O)OCC(F)(F)F (centres undefined)	-3%	-4%	-35%	5	u	-12%
CCOC(=O)c1c(NC(=O)CSc2nnc(-c3ccco3)o2)sc(C(C)=O)c1C	x	14%	-20%	2	-29%	35%
COCCn1c(SCC(=O)c2ccc(Cl)cc2)nnc1C(C)C	-4%	u	50µM*	-22	0%	-11%
OCCNc1nc(-c2ccccc2)c2cc(Br)ccc2n1	-7%	-11%	21%	1	0%	153%
CC(C)[C@H](NC(=O)N1c2ccccc2NC(=O)[C@@H]1C(C)C)C(=O)N[C@H](Cc1ccccc1)C(=O)O	-1%	10%	-3%	-1	-16%	32%
CCCC1(C)C(C#N)(C#N)C1(C#N)C#N	-17%	x	x	x	x	x
CN(CC(=O)Nc1ccc(F)cc1)C(=O)COC(=O)C1=COCCO1	-4%	-4%	-3%	8	8%	23%
CC(=O)Nc1ccc(S(=O)(=O)NCCC(=O)NNC(=O)c2ccncc2)cc1	-8%	-3%	-1%	-12	0%	19%
CCN(CC)N=Nc1[nH]nc2nc(C)cc(C)c12	-5%	8.4µM*	-23%[11.4 µM]	-30	0%	-11%
O=C(NCC1CCCO1)c1cc2nc(-c3ccco3)cc(C(F)(F)Cl)n2n1 (centres undefined)	-4%	-14%	-10%	2	-38%	23%
Cc1ccc2occ(-c3nn[nH]n3)c(=O)c2c1	-5%	u	28µM*	-9	50µM*	15%
Cc1[nH]n(-c2ccccc2)c(=O)c1/C=N/N(c1ccccc1)c1ccccc1	-1%	19µM*	40µM*	-7	u	u
CCCNC(=O)c1nnsc1S(=O)c1ccc(Cl)cc1 (centres undefined)	-13%	0.75µM*	-18%	u	-2%	-15%
COC(=O)/C(=C(/F)Sc1cc(C)c(O)c(C)c1)C(F)(F)F	-7%	3.8µM*	-34%	x	u	23%
COc1ccc(/C(C)=N/NS(=O)(=O)c2cc(C)ccc2C)c(OC)c1	-10%	u	3%[11.4 µM]	1	-20%	-6%
CCN(Cc1ccccc1)C(=O)Cn1cc(S(=O)(=O)Cc2cccc(Cl)c2)c2ccccc21	-13%	x	-21%	x	-1%	14%
SMILES	KAT2A inh	PLK1 PBD block	JMJD2A Tudor inh	PI5P4K alpha inh	BAZ2B inh	HP1b binding inh
COc1cc(C(=O)N2CCN(CCc3ccccn3)CC2)cc(OC)c1OC	-5%	x	5%	x	-15%	u
O=S(=O)(NCc1cccs1)c1ccccc1Cl	1%	u	-10%	4	0%	20%
CCOc1cc(CNCC(O)c2ccccc2)cc(Cl)c1OC (centres undefined)	2%	-4%	-8%	5	-12%	40%
Cc1cc(/C=C2\SC(=S)NC2=O)c(C)n1-c1ccc(O)cc1	-9%	-18%	-15%[11.4 µM]	-83*	40µM*	u
COc1ccc(NC(=O)c2cccn2-c2nnc(N3CCCCC3)s2)c(OC)c1	-3%	x	-25%	x	-24%	7%
O=C(O)c1cc(Nc2cc(Cl)c3nonc3c2[N+](=O)[O-])ccc1O	-22%	4.7µM*	-32%	u	u	9%
OCCN1CCN(C(c2cccs2)c2ccc3cccnc3c2O)CC1 (centres undefined)	-16%	x	x	x	20µM*	x
CC1=NNC(=O)/C1=C\c1cn(-c2ccccc2)nc1-c1ccc(Cl)cc1	u	5.3µM*	-20%	-2	u	-10%
Clc1ccc(N2O[C@H]3C=C[C@@H]2C3)nc1	x	30µM*	x	u	x	x
CCOc1ccc(-c2nnc(SCC(=O)Nc3ccc(C)cc3C)o2)cc1	1%	x	79µM*	x	-4%	27%
O=S(=O)(Nc1cccc2cccnc12)C1CC1	x	x	50µM*	x	x	-14%
CCN(c1cc(C)cc(C)c1)S(=O)(=O)c1nnc(NC(=O)c2cccs2)s1	-3%	x	-27%	x	-5%	4%
